From PubChem BioAssay (NCI) come the findings set out here.

Where “and” joins values, the source holds several entries; their conditions need not be identical. Identical values can stand only once. This is part of a sample that, as a whole, favours compounds with a hit. Of some 83,000 tested, about 20% had one in any assay.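 Activity criterion: percent growth below 10, measured after cells in 96-well plates were exposed to a single compound concentration for 48 hours.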 Unmarked numbers belong to inactive results. Calls of active or inactive are those of the source.

The experiment has as its system MDA-MB-468 breast. Description: NCI-60 one-dose screen, 48 h (100 = growth as untreated, 0 = no growth, -100 = all killed). As to conditions: 10 µM unless noted.
`O=C(CCc1nnco1)c1nc2ccc([N+](=O)[O-])cc2[nH]1`: the growth is 113%.

With `Cc1ccc2c3c(cccc13)-c1ccccc1C2=O`, the growth was 97%.

As to `COC[C@@]1(C)CC[C@]2(C)CC[C@]3(C)C(=CC[C@@H]4[C@@]5(C)CCCNC(C)(C)[C@@H]5CC[C@]43C)C2C1` (stereo not given in full), the growth was 50.9%.

Regarding `O=C1CCC23OC(C(O)c4ccccc4N12)C1C(Br)=NOC13` (stereo not given), the growth is 115%.

`Cn1nc(Nc2ccccc2)c(C(=O)NN)c1N`: the growth is 100%.

Regarding `Cc1cccc(CNc2c3ccccc3nc3ccccc23)c1`, the growth is -0.391% (active).

For `O=C(/C=C/CN1CCOCC1)Nc1cc2c(Nc3ccc(F)c(Cl)c3F)ncnc2cc1OCCOC(F)F`, the growth was -17.6% (active).

`C(=N\Nc1nnc2n1N=C(c1ccccc1)CS2)/c1ccc(OCc2ccccc2)cc1`: the growth is 88.9%.

Consider `CCN(CC)Cc1cc(Nc2nc(NC3CCC(N(C)C)CC3)c3ccccc3n2)ccc1OC` (stereo not given), for which the growth was -15.1% (active).

Regarding `C=C(C)[C@@H]1CC[C@]2(C(=O)N=C=S)CC[C@]3(C)[C@H](CC[C@@H]4[C@@]5(C)CCC(=O)C(C)(C)[C@@H]5CC[C@]43C)[C@@H]12`, the growth is 11.2%.

For the compound `O=C(CSc1nc2sc3c(c2c(=O)n1-c1ccc(Cl)cc1)CCCC3)NNC(=O)Nc1ccc(Cl)c(C(F)(F)F)c1`, the growth is -42.4% (active).

For the compound `Clc1ccc(Sc2cnc(-c3ccccc3)o2)cc1`, the growth is 111%.

With `COc1cc2nccc(Oc3ccc(NC(=O)Nc4cc(C)on4)c(Cl)c3)c2cc1OC`, the growth was 15%.

As to `CS(=O)(=O)c1ccc(-c2cnn3ccc(-c4cccc(S(=O)(=O)C5CC5)c4)nc23)cc1`, the growth is 27.7%.

Regarding `Cc1nc2c(O)cccc2cc1CO`, the growth is 95.2%.

In the case of `Cc1c(NC(=O)c2sc3nc4c(cc3c2N)CN(Cc2ccccc2)CC4)cccc1C(F)(F)F`, the growth is -5.77% (active).

As for `CC1(C)Cc2c(cn(Cc3ccccc3)c2-c2ccccc2)-c2oncc21`, the growth was 88.5%.

With `CCOC(=O)c1ccc(NC2=CC(=O)C(C)=C(C)C2=O)cc1`, the growth was 13.8%.

In the case of `CCCCN(CCCC)CC(CN(CC)CC)OC(=O)Nc1ccccc1` (stereo not given), the growth is 90%.

In the case of `CC/C(=C(/c1ccc(OCCN(C)C)cc1)c1ccc(OC(=O)CCC(=O)c2c(C)[nH]c(/C=C3\N=C(c4ccc[nH]4)C=C3OC)c2C)cc1)c1ccccc1`, the growth is 53.4%.

In the case of `O=C(CNCCO)Nc1ccc2ncnc(Nc3ccc(OCc4cccc(F)c4)c(Cl)c3)c2c1`, the growth was -17.8% (active).

Regarding `O=C(/C(=C/c1ccccc1)CN1CCCCC1)c1ccccc1`, the growth was -72.8% (active).

Consider `CC(=O)c1nc2ccccc2n1CCN1CCN(C)CC1`, for which the growth is -20.2% (active).

Regarding `Oc1ccc(/C=C/c2ccccc2)cc1`, the growth was 81.3%.

Turning to `C#CCOc1ccc2ncnc(Nc3cccc(NC(=O)C=C)c3)c2c1`, the growth was 41.6%.

With `COc1ccc(C(=O)C(CN(C)C)c2ccc(OC)cc2)cc1` (stereo not given), the growth was 14.2%.

`CCN1CCN(C(=O)[C@]23CCC(C)(C)C[C@@H]2C2=CC[C@@H]4[C@@]5(C)C/C(=C/c6cccnc6)C(=O)C(C)(C)[C@@H]5CC[C@@]4(C)[C@]2(C)CC3)CC1`: the growth is -6.42% (active).

As for `CCCCC1CCc2cccc3c(SCC(=O)N(C)c4ccc(Cl)cc4)cc[n+]1c23` (stereo not given), the growth was 106%.

Consider `O=C1C2=C(C(=O)c3c(O)ccc(O)c31)N(c1ccc(N3CCOCC3)nc1)Cc1ccccc1O2`, for which the growth was -60.8% (active).

In the case of `Fc1ccc(-c2cc3nc(C(Cl)Cl)nc(-c4ccc(Cl)cc4)n3n2)cc1`, the growth is -76.3% (active).

Turning to `O=C(N/N=C\c1cc(Cl)ccc1O)c1ccncc1`, the growth is 36.9%.

With `O=C(O)/C=C/C(=O)NCc1ccccc1`, the growth is 101%.

Consider `Cc1cc2nc(CN)[nH]c2cc1C`, for which the growth is 103%.

In the case of `CCCCc1nc(Cl)c(C2CC(c3ccc(S(N)(=O)=O)cc3)=NN2c2ccc(C#N)cc2)[nH]1` (stereo not given), the growth is 64.5%.

With `COc1c(NC=O)c2c(c([N+](=O)[O-])c1OC)C(=O)OC2`, the growth was 113% and 93.1%.

On to `O=C1Nc2ccccc2/C1=C/c1cccs1`, for which the growth was -20.2% (active).

With `O=C(Nc1ccc(OS(=O)(=O)c2ccc(F)cc2)cc1)C1CCCCCC1`, the growth is 102%.

Regarding `Cc1cc(C)c2c(n1)sc1c(Nc3ccc(Cl)cc3)ncnc12`, the growth is 19%.

Take `Nc1c(C(=O)Nc2ccccc2Cl)sc2nc3c(cc12)CN(Cc1ccccc1)CC3`: the growth is 102%.

As to `COc1cc(/C=C/C(=O)c2ccc(NC(=O)CSc3nnc(-c4cc(OC)c(OC)c(OC)c4)n3-c3ccccc3)cc2)cc(OC)c1OC`, the growth was 9.24% (active).
